# Compound activity deposited in PubChem BioAssay by National Center for Advancing Translational Sciences (NCATS).
# Rows were chosen to be rich in hits. Some 1.7% of all compounds tested hit in one or more screens of this group.
# GLP1R ag – qHTS of GLP-1 Receptor Agonists. Potency, µM (titrated, usually from 45.6 µM), inactives show top-dose activation, actives largely listed as activators. 380,000 tested, 0.007% active. HEK293 GLP-1R CRE-luciferase, luminescence, 4-6 h; cells express a hypersensitive GLP-1R form. AID 624172, 2012. Glucagon-like peptide 1 receptor (Homo sapiens), P43220; further: % of control where 0% means no effect
# Target sequence (P43220 whole entry, looked up): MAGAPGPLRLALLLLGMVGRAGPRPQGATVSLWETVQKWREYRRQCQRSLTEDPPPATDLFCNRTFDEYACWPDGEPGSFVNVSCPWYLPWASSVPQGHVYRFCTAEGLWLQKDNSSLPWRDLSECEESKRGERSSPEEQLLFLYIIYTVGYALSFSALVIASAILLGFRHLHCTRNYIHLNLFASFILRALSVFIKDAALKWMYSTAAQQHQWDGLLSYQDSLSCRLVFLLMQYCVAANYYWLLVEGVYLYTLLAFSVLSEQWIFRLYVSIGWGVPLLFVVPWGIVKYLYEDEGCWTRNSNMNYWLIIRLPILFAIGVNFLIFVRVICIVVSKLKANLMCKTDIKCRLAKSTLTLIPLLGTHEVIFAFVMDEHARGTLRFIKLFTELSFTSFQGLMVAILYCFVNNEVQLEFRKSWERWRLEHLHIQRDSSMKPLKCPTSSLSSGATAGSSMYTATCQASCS
# PTHR1 agonist – qHTS for PTHR1 Agonists: Primary Screen; HEK293 GP2 PTHR1 cells, GloSensor cAMP luminescence, 1 h; 410,000 tested, 0.075% active; Potency, µM (highest dose often 115 µM), for inactives: top-dose activation, most hits filed as activators; Parathyroid hormone/parathyroid hormone-related peptide receptor (Homo sapiens), Q03431; further: nearly all actives have a fitted effect of over 55% in size
#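 HEK-293-derived GP2 cells expressing PTHR1 and a GloSensor cAMP reporter, 3,000/well, plated overnight, given luciferin plus IBMX (each 0.5 mM as added) for 1 h at 37 °C, then compound for 1 h at 37 °C. Luminescence was read after 15 min at room temperature.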
# GLP-1R inv ag – qHTS of GLP-1 Receptor Inverse Agonists (Inhibition Mode); Glucagon-like peptide 1 receptor (Homo sapiens), P43220; HEK293 GLP-1R CRE-luciferase, luminescence, 24 h; GLP-1R form is constitutively active; Potency, µM (highest dose often 38.3 µM), for the others: at the highest dose activity change, negative = inhibition, usual class: inhibitors; 410,000 tested, 1.6% active; further: on the % scale 0 is the no-effect control and ±100 the full control effect; nearly all actives have a fitted effect of over 55% in size
#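 Luminescence readout: a drop in cAMP-driven luciferase signal flags inverse agonism at a constitutively active GLP-1R stably expressed in HEK293. Compound exposure lasted 24 hr at 37 deg C, 5% CO2.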
# HEK293 tox – qHTS of GLP-1 Receptor Inverse Agonists: Cytotox Screen; HEK293 cAMP-luciferase reporter cells, luminescence, 24 h; Potency, µM (top dose mostly 38.3 µM), without a hit: at the top dose activity change, negative = inhibition, usual class: inhibitors; 410,000 tested, 0.13% active; AID 624418, 2012;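 further: loss of luciferase light is scored as toxicity; on the % scale 0 is the no-effect control and ±100 the full control effect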
#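 Here, cytotoxicity is scored as loss of luminescence. The MLSMR collection was tested on cells seeded in medium containing 10% Nu serum, with a 24 hr compound exposure preceded by 12 hours of culture.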
# Numbers without * were called inactive; i = inactive; ? = inconclusive; nt = not tested or not shown; [ ] = dose if it differs, or a comment. The call rests on the fitted dose curve; in most records, active means well fitted curve in the direction sought with a large enough effect; inconclusive means small, poorly fitted or top-dose-only effect, or another doubt; inactive means no such curve, though single readings can be large; an effect the other way counts as inactive or inconclusive. Potency means the concentration at half of the fitted maximal effect.
SMILES,GLP1R ag,PTHR1 agonist,GLP-1R inv ag,HEK293 tox
COc1ccc2sc(N(CCCN(C)C)C(=O)c3ccc(C(=O)c4ccccc4)cc3)nc2c1,-2%,?,7.1µM*,?
O=S(=O)(O)c1ccc(N=Nc2ccccc2)cc1,11%,9%,12%,0%
O=C(Nc1ccccc1Oc1ccccc1)c1cc([N+](=O)[O-])ccc1Cl,12%,i,4.5µM*,4%
Cc1onc(-c2ccc(Cl)cc2)c1-c1ccnc(SCC(=O)Nc2cc(Cl)cc(Cl)c2)n1,2%,i,3.5µM*,-18%
O=c1c2ccccc2sn1-c1ccccc1,-8%,-14%,10µM*,?
O=c1n(Cc2ccc(Cl)cc2)nc2n1-c1ccccc1OC2,0%,i,10%,5%
CN(C)CCNC(=O)C(=O)Nc1ccc2c(c1)N(S(=O)(=O)c1cccs1)CCC2,12%,i,?,4.5µM*
COc1ccc(/C(C)=N/NC(=S)Nc2cc(C)ccc2C)cc1,-4%,?,?,3.5µM*
O=C(O)c1ccccc1C(=O)Nc1ccc(-n2ccc(C(F)(F)F)n2)cc1,1%,i,13%,-5%
Cc1ccccc1-n1ncc2c(SCC(=O)NCc3cccs3)ncnc21,1%,-19%[57.5 µM],10µM*,?
Cc1cccc(N2CCN(C(=O)CCn3c(=O)c4cccn4c4cccnc43)CC2)c1C,nt,-34%,6%,17%
Cc1ccc(C2CCN(C(=O)Nc3ccc(Cl)c(Cl)c3)C2)cc1 (stereo unspecified),nt,-39%,7%,0%
CCN(C(=O)c1cccnc1)c1ccccc1,7%,-32%,13%,28%
CSCCC(c1nc2ccccc2[nH]1)n1c(=O)c(-c2cc3ccccc3[nH]2)nc2ccccc21 (stereo unspecified),nt,i,?,386%
Cc1nn(Cc2ccc(Cl)c(Cl)c2)c(C)c1NC(=O)c1cn(-c2ccccc2)nc1-c1ccccc1,-1%,-5%[57.5 µM],10µM*,-18%
COc1ccccc1NC(=O)Nc1ccc(-n2ccc(C(F)(F)F)n2)cc1,1%,-55%,2µM*,-24%
COc1cc(NC(=O)Nc2cccc(Cl)c2)c(OC)cc1NC(=O)CN1CCCCC1,-15%,i,3.2µM*,?
COC(=O)c1ccc(C23CC4(C2)[C@H](CN(C)[C@@H]4c2ccccc2)C3c2ccc(C(F)(F)F)cc2)cc1 (stereo partly specified),-4%,-23%,10µM*,-10%
CC(Oc1ccc(F)cc1)C(=O)Nc1nc(-c2ccccn2)cs1 (stereo unspecified),10%,i,10µM*,?
S=C(Nc1cccc(Cl)c1)NC1CCCCC1,8%,-10%[57.5 µM],8.9µM*,?
CCOCCCNC(=O)/C(C#N)=C/c1cc(OC)c(O)c([N+](=O)[O-])c1,8%,-19%,?,?
CC(=O)c1cccc(NC(=O)c2oc(=O)c3ccccc3c2-c2ccccc2)c1,nt,i,-6%,-4%
COc1ccc(C(=O)CSc2nnc(CNc3ccc(C)cc3C)n2Cc2ccco2)cc1,-1%,-16%[57.5 µM],0%,-20%
COc1ccc(-c2nc(CS(=O)CC(=O)NCCc3ccccc3)c(C)o2)cc1OC (stereo unspecified),nt,i,44%,4%
CC(C)(C)c1ccc(OCCC(=O)Nc2cccc(S(=O)(=O)N3CCCC3)c2)cc1,-1%,-22%,?,?
SMILES,GLP1R ag,PTHR1 agonist,GLP-1R inv ag,HEK293 tox
CCCC(=NCCc1c(C)[nH]c2ccccc12)C1=C(O)CC(c2ccccc2)CC1=O (stereo unspecified),6%,i,2.5µM*,?
CCNNC(=O)C(O)(c1cccc(C)c1)c1cccc(C)c1,-13%,-18%,18%,-4%
Cc1ccc(NC(=O)CCc2c(C)nc3cc(-c4ccccc4)nn3c2C)cc1F,1%,-17%,6%,-3%
Cc1cccc(OCCCC(=O)O)c1C,-8%,i,10%,15%
Cc1cccc(OCC(=O)Nc2ccc3c(c2)OCO3)c1C,8%,-1%[57.5 µM],-23%,16%
COc1ccc(S(=O)(=O)Nc2cc(Cl)ccc2OC)cc1,-2%,-7%,1.4µM*,-26%
Cc1ccc(-n2c(=O)c3sc4ccccc4c3n(CC(=O)NC3CCCC3)c2=O)cc1C,1%,-41%,0%,-4%
